Screening results from PubChem.
The entries come from a sample that favours hits as a whole.
Giardia FBPA inh: inhibitors of Giardia lamblia fructose-1,6-bisphosphate aldolase; A8B2U2; purified Giardia FBPA; Potency, µM (top dose mostly 59.6 µM), inactives show at the highest dose activity, negative = inhibition, hits mostly inhibitors; 0.71% of 290,000 active; AID 2451; further: potency means the concentration at half of the fitted maximal effect; on the % scale 0 is the no-effect control and ±100 the full control effect; nearly all actives have a fitted effect of over 55% in size
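40 nM FBPA preincubated 10 min at RT with compound (up to 57.5 uM final), then substrate plus GAPDH/TPI/NAD/arsenate coupling and diaphorase/resazurin added. Fluorescence read after 20 min at RT, 525/598 nm.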
RE007 growth inh: less growth of the S. pombe RE007 Vpr strain; 0.21% of 360,000 active; S. pombe RE007 Vpr strain, BacTiter-Glo ATP luminescence, 24 h; AID 651644; Potency, µM (doses to about 92.2 µM), for the others: at the top dose activity change, negative = less growth, most hits filed as inhibitors; active means well fitted falling curve with a large enough effect; inconclusive means small, poorly fitted or top-dose-only effect; inactive means no such curve, though single readings can be large or run the other way; further: potency means the concentration at half of the fitted maximal effect; on the % scale 0 is the no-effect control and ±100 the full control effect; nearly all actives have a fitted effect of over 50% in size
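Fission yeast strain RE007, carrying one chromosomally integrated HIV-1 vpr copy, was seeded at OD 0.01 in PMG+AL medium with 23 nL pinned compound. After 24 h at 30 °C and 99% humidity, viability was read by BacTiter-Glo luminescence.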
LmPK inh: LmPK (Leishmania mexicana) enzyme inhibition. Q27686. purified LmPK, Kinase-Glo ATP luminescence, 1 h. Potency, µM (series often up to 57.5 µM), for the others: top-dose activity change, negative = inhibition, usual class: inhibitors. 0.37% of 290,000 active; further: potency means the concentration at half of the fitted maximal effect; on the % scale 0 is the no-effect control and ±100 the full control effect
Target sequence (Q27686 whole entry, looked up): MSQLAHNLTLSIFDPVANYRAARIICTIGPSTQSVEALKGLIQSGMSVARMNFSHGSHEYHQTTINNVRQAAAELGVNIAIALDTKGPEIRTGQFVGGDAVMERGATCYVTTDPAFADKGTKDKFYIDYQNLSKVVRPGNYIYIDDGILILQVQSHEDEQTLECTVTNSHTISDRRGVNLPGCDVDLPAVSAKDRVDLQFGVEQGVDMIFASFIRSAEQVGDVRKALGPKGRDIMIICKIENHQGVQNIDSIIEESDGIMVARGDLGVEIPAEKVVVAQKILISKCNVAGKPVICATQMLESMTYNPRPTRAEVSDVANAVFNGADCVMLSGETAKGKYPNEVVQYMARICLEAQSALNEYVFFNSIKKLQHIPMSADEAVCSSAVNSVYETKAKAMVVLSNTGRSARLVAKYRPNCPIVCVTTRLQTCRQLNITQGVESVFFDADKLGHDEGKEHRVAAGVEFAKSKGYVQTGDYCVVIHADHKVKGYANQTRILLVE
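qHTS format; LmPK 0.1 nM; substrates PEP 0.5 mM and ADP 0.1 mM. One-hour room-temperature incubation, then coupled luciferase luminescence; 0.5 nM enzyme wells mark activation.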
CHX counter: counter-screen hit for Shiga toxin inhibitors, cycloheximide | cell reporter, cycloheximide protein synthesis inhibition counterscreen | max response, % | 12% of 300,000 active | AID 2314; in the data active means max response mostly above about 13%, no sharp cut-off; inactive means mostly below about 14%; further: read at 38.3 µM for the half of the compounds with a filed dose; 0% is about no effect
TbPYK inhibitor: blocks Trypanosoma brucei pyruvate kinase. Q57TT1. TbPYK enzyme, Kinase-Glo Plus ATP luminescence, 45 min. Potency, µM (highest dose often 76.8 µM), for inactives: at the highest dose activity, negative = inhibition, most hits filed as inhibitors. 0.12% of 410,000 active. AID 624173; further: potency means the concentration at half of the fitted maximal effect; on the % scale 0 is the no-effect control and ±100 the full control effect; nearly all actives have a fitted effect of over 50% in size
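In this concentration-response screen, enzyme-free wells defined baseline while DMSO plates tracked drift. Each reaction combined TbPYK, substrate, compound and 130 uM ADP for 45 min at room temperature. Kinase-Glo Plus luminescence gave the signal.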
Shiga toxin inh: inhibitors of Shiga toxin in Vero cells | Vero cells, Shiga toxin protein synthesis inhibition reporter | inhibition, % at 38.7 µM | 9.2% of 290,000 active | AID 2315; in the data active means inhibition mostly above about 28%, no sharp cut-off; inactive means mostly below about 43%; further: 0% is about no effect
* marks the source's active call; other numbers are inactive results; ? = inconclusive; . = no result given; + = active, no number; [ ] = dose if it differs, or a comment. Unless noted, the call rests on the fitted dose curve; in most records, active means well fitted curve in the direction sought with a large enough effect; inconclusive means small, poorly fitted or top-dose-only effect, or another doubt; inactive means no such curve, though single readings can be large; an effect the other way counts as inactive or inconclusive.

SMILES	Giardia FBPA inh	RE007 growth inh	LmPK inh	CHX counter	TbPYK inhibitor	Shiga toxin inh
Cc1cc(NC(=O)Cc2ccccc2)cc(-c2nc3ccccc3o2)c1O	.	.	.	.	-3%	.
COc1ccc2cc(C(N)=O)/c(=N\NC(=O)c3ccccc3)oc2c1	0%	15%	0%	44*	2%	68*
COc1cccc(C(=O)NCc2ccc(-c3nc4ccccc4s3)cc2)c1	1%	-10%	4%	36*	6%	70*
CC(C)OCc1cc(CN2CCN(c3cccc(C(F)(F)F)c3)CC2)c(O)c2ncccc12	.	.	.	.	0%	.
O=C1S/C(=C\C=C\c2ccco2)C(=O)N1c1ccc(O)cc1	?	-9%	7%	43*	-17%	71*
CCc1ccc(C2=NN(S(C)(=O)=O)C(c3cccs3)C2)cc1 (stereo not given)	5%	-14%	22µM*	65*	-7%	88*
O=C1c2cccc3c(N4CCCCC4)ccc(c23)C(=O)N1CCO	0%	-24%	0%	42*	-1%	76
O=C(Nc1nnc(SCc2ccc(F)cc2)s1)c1cnccn1	3%	-14%	-1%	14	-7%	-6
Cc1ccc2nc(N3C(=O)C(O)=C(C(=O)c4ccc(C)o4)C3c3cccc(O)c3)sc2c1 (stereo not given)	4%	-12%	-1%	31*	-24%	63*
OC(c1ccccc1)c1ncc(-c2cccc(F)c2)[nH]1 (stereo not given)	.	-14%	.	.	5%	.
Fc1ccc(NC(=S)Nc2cc(-c3ccccc3)[nH]n2)cc1Cl	-2%	?	3%	12	-8%	29
COC(=O)c1ccc2c(c1)C(=O)/C(=C/c1ccc(C)cc1)O2	-1%	4%	3%	9	3%	30
O=C(N/N=C/c1cn(-c2cccs2)nc1-c1ccccc1)c1ccc(O)cc1	2%	1%	-1%	45*	-4%	+
Cn1c(N)c(C(=O)COC(=O)COc2ccc(Cl)cc2Cl)c(=O)n(C)c1=O	.	-17%	.	.	1%	.
Cc1cc(C)c(-c2n[nH]c3c2C(c2ccccc2F)N(Cc2ccco2)C3=O)c(O)c1 (stereo not given)	.	.	.	.	-5%	.
CCS(=O)(=O)N1Cc2ccccc2CC1C(=O)Nc1nccs1 (stereo not given)	-2%	4%	-1%	30*	-8%	25*
Cc1cc(C)nc(S/C=C/C(=O)c2ccccc2F)n1	3%	38%	-1%	54*	-3%	119*
COc1cccc(OCc2cc(C(=O)N(Cc3ccccc3)CC3CC3)no2)c1	3%	4%	7%	9	-7%	-7
O=C(O)CN1C(=O)/C(=C\c2cc(Br)ccc2OCc2ccc(Cl)cc2)SC1=S	-1%	1%	6%	7	2%	37
O=[N+]([O-])c1cccc(/C=N\N2CCN(Cc3ccccc3Cl)CC2)c1	-5%	?	1%	16*	3%	20
CCOC(=O)c1c(C)oc2c1c(C=NCC1CCCO1)c(O)c1ccccc12 (stereo not given)	?	-21%	1%	-3	1%	-11
CCOCCn1c(-c2ccc(OC)cc2)nc2ccccc21	-1%	-8%	-4%	22	2%	29
O=C(Nc1cccc(Cl)c1)c1csc(-c2ccccc2)n1	?	-21%	2%	43*	2%	98
CCn1c(=O)c2cc(C(=O)N(C)c3cc(C)ccc3C)sc2c2ccccc21	.	.	.	.	7%	.
O=[N+]([O-])c1ccccc1Nc1ccccc1[N+](=O)[O-]	.	2%	.	.	-4%	.
SMILES	Giardia FBPA inh	RE007 growth inh	LmPK inh	CHX counter	TbPYK inhibitor	Shiga toxin inh
CC(=O)c1cccc(NC(=O)CN2C(=O)C(=O)N(Cc3ccco3)C2=O)c1	.	-9%	.	.	0%	.
CC(C)OC(=O)C(C)Oc1ccc(C(=O)NCCc2ccccc2)cc1 (stereo not given)	0%	3%	5%	25*	6%	40*
CC(=O)c1ccc(NC(=S)Nc2cccc3cnccc23)cc1	2µM*	-29%	5%	36*	-13%	47*
O=C1CCCN1CCCNc1ncnc2c1[nH]c1ccc(Cl)cc12	-1%	9%	-2%	13*	-6%	57
Cc1oc(-c2ccccc2)cc1C(=O)Nc1cccc2ccccc12	13%	?	1%	16*	5%	13
COC(=O)c1cc(S(=O)(=O)N2CCN(c3ccc(OC)cc3)CC2)cn1C	1%	14%	-1%	19	-4%	12
Oc1ccc(N=Cc2ccc(OCc3ccccc3)cc2)cc1	20µM*	-1%	-27%	44*	-23%	80*
Cc1ccc(C(=O)NCC(=O)OCC(=O)NCC(F)(F)F)cc1	-3%	0%	-3%	18*	1%	-5
CC1(C)Cc2c(sc3nc(-c4cccs4)n(N)c(=O)c23)CO1	-4%	-21%	9%	36*	-8%	57
COc1ccc2c(c1)CC/C(=C/c1ccccn1)C2=O	-5%	?	-14%	55*	-8%	100*
O=C(N/N=C/c1cccnc1)c1cccs1	-4%	1%	-9%	38*	-7%	75*
CCOC(=O)c1cc2ccc(OC)cc2oc1=O	0%	?	-29%	18*	1%	66*
Cc1ccc2nc(NC(=O)CSCC(=O)Nc3cc(C)on3)sc2c1	.	0%	.	.	2%	.
O=C(NCCCN1CCCC1=O)c1sc2ccccc2c1Cl	.	56%	5%	29*	15%	39*
Cc1ccc(N2CC(NC(=O)c3ccc(S(=O)(=O)N4CCCC4)cc3)CC2=O)cc1C (stereo not given)	.	.	.	.	3%	.
CCCCn1c(-c2csc3c2CCCC3)n[nH]c1=S	1%	2%	13µM*	22	?	37
CC(=O)Nc1ccc(Nc2ncnc3c2cnn3-c2ccccc2)cc1	-1%	14%	4%	41*	7%	50*
Nc1nnc(CC(=O)N/N=C/c2ccc(-c3ccc(F)cc3)o2)s1	1%	-2%	0%	-2	-1%	-1
NC(=O)c1nsc(C(=O)N(c2ccc3c(c2)OCCO3)C(C(=O)NCC2CCCO2)c2ccc(F)cc2)c1N (stereo not given)	-9%	4%	8%	28*	0%	64*
CCOC(=O)N1CCC(Nc2cc(C)nc3c(-c4ccccc4OC)c(C)nn23)CC1	1%	0%	7%	-2	2%	-4
COc1ccc(NC(=O)NCc2ccncc2)cc1	-2%	18%	-1%	-1	4%	-22
CCC(=O)Nc1ccc(NC(=O)c2ccccn2)cn1	-11%	-2%	?	35*	2%	47*
Cc1ccc(-c2cc3c(N=O)c4ccccc4c-3n[nH]2)cc1	0%	38%	-20%	-1	2%	1
